The values that follow come from PubChem BioAssay (Tox21).

Test [1] in a line: qHTS assay for small molecule agonists of the p53 signaling pathway (AID 651631; calls by dose curve; note: nearly all actives have a fitted effect of over 15% in size; note: potency is the fitted concentration of half-maximal effect). As to conditions: HCT-116 p53RE-bla reporter, beta-lactamase FRET ratio, 16 h; series mostly up to 73.3 µM. Put shortly:
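HCT-116 cells carrying a stable p53 response element–beta-lactamase reporter were plated, rested 5 h at 37 °C, then exposed to compound in DMSO for 16 h at 37 °C; reporter activity was read as FRET substrate fluorescence after 2 h at room temperature.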

Test [2] is described as follows: qHTS assay for small molecules that induce genotoxicity in human embryonic kidney cells expressing luciferase-tagged ATAD5 (AID 651632). Note: nearly all actives have a fitted effect of over 15% in size. As to conditions: HEK293T ATAD5-luciferase induction, 16 h; series mostly up to 83.3 µM. Put shortly: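 Reporter cells (HEK293T) express luciferase-tagged ATAD5, a protein that accumulates after DNA damage. Treat 16 hr at 37C/5% CO2, add Amplite, wait 30 min at RT, and read luminescence.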
In general terms: Quantitative high-throughput screening tests each substance at several concentrations.

Test [3] is described as follows: qHTS assay for small molecule agonists of the p53 signaling pathway - cell viability (AID 651633; calls by dose curve; note: nearly all actives have a fitted effect of over 30% in size). As to conditions: p53RE-bla HCT-116 viability, ATP luminescence, 16 h; series mostly up to 83.3 µM. Put shortly:
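Viability counter-read: CellTiter-Glo luminescence (30 min, room temperature) in the same p53RE-bla plates. These plates had been exposed to compounds for 16 h at 37 C.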

The nature of test [4]: qHTS assay for small molecules that induce genotoxicity in human embryonic kidney cells expressing luciferase-tagged ATAD5 - cell viability (AID 651634; calls by dose curve; note: nearly all actives have a fitted effect of over 25% in size). As to conditions: HEK293T ATAD5-luc cells viability, CellTiter-Fluor, 15.5 h; series mostly up to 83.3 µM. Put shortly: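 Seeding of 2,000 HEK293T ATAD5-luciferase cells per well preceded pin-tool compound transfer. Plates sat 15.5 hr at 37C under 5% CO2, then fluorescence was read after 30 min with CellTiter-Fluor.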

The nature of test [5]: qHTS assay for small molecule disruptors of the mitochondrial membrane potential - cell viability (AID 720634; calls by dose curve;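 note: human HepG2 liver cancer cells; nearly all actives have a fitted effect of over 20% in size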). Conditions: HepG2 viability, ATP luminescence (CellTiter-Glo), 1 h; series mostly up to 83.2 µM. Put shortly:
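Measuring cytotoxicity alongside mitochondrial potential, the screen quantified ATP by luminescence in HepG2 cells after 1 hr compound incubation and a 30 min room-temperature CellTiter-Glo step.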

Test [6] in a line: qHTS assay to test for compound auto fluorescence at 590 nm (red) in HepG2 cells (AID 720674). As to conditions: HepG2 autofluorescence, red 540/590 nm, 1 h; series mostly up to 91.3 µM. Put shortly:
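We screened compounds on adherent HepG2 cells, incubating them for an hour at 37 C in 5% CO2 before reading emission at 590 nm under 540 nm excitation; values reflect equivalence to Rose Bengal sodium fluorescence.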

Test [7] is described as follows: qHTS assay to test for compound auto fluorescence at 535 nm (green) in HepG2 cells (AID 720675). As to conditions: green autofluorescence 485/535 nm, 1 h; series mostly up to 91.3 µM.
A short description of test [8]: qHTS assay to test for compound auto fluorescence at 590 nm (red) in HEK293 cells (AID 720679). As to conditions: red autofluorescence 540/590 nm; series mostly up to 91.3 µM. Put shortly: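 Red channel, Ex/Em 540/590nm; signal expressed as equivalency to Rose Bengal sodium. HEK293, 2,000 cells/well, 10% dialyzed FBS; 23 nL compound pinned after 4-5 hr attachment; overnight 37C/5% CO2 before reading.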

Test [9] in a line: qHTS assay to test for compound auto fluorescence at 460 nm (blue) in HEK293 cells (AID 720678). As to conditions: blue autofluorescence 405/460 nm; series mostly up to 91.3 µM. Put shortly: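 Blue read-out at excitation 405 nm and emission 460 nm follows overnight compound exposure of HEK293 cells at 37C in 5% CO2. Activity is given as auto fluorescence equivalency to triamterene.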

Test [10] in a line: qHTS assay for small molecule disruptors of the mitochondrial membrane potential (AID 720635). As to conditions: HepG2 mitochondrial membrane potential, Mito-MPS dye ratio; series mostly up to 83.2 µM. Put shortly: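 Mitochondrial membrane potential tracked with Mito-MPS dye, red aggregates (ex 540/em 590 nm) against green monomers (ex 490/em 535 nm). Compound treatment 1 hr at 37C, dye 30 min in HepG2.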

Values without a mark were called inactive. Inconclusive results are not listed. Active and inactive are the calls of the source. Unless noted, calls come from the whole dose curve; as a rule, active = well fitted curve in the direction sought with a large enough effect in the repeat runs; inconclusive = weak or mixed curves; inactive = no such curve, though single readings can be large; an effect the other way counts as inactive or inconclusive.
% is set by controls: 0 for no effect and ±100 for the full control effect.

`C[C@@H](CN1CC(=O)NC(=O)C1)N1CC(=O)NC(=O)C1`: the Potency result in [1] and in [2] was “inactive” in each case. For the same molecule, the result in [3], in test [4], in [5], in [6], in test [7] and in test [8] was inactive.

With `C=CC(=O)CC`, the Potency entry in [1] and in [2] was “inactive” throughout. Moreover, the call in test [3], in [4], in test [6], in [7], in test [9] and in [8] was inactive.

With `CC(C)OC(=O)C(C(=O)OC(C)C)=C1SC=CS1`, the Potency entry in [1] and in test [2] was “inactive” throughout. For the same molecule, the result in [3], in test [4], in test [6], in test [7], in test [9] and in test [8] was inactive.

With `CC(=O)Oc1ccc(C(C)=O)cc1`, the Potency result in [1] and in [2] was “inactive” in each case. In addition, the outcome in [3], in test [4], in test [5], in test [6], in test [7] and in test [8] was inactive.

Turning to `Cc1ccccc1C#N`, the Potency entry in test [1] and in test [2] was “inactive” in each case. Besides, the outcome in [3], in [5], in [6], in test [7] and in test [8] was inactive.

Regarding `CCCCCC(=O)CC`, the Potency entry in test [1] and in [2] was “inactive” throughout. Further, the result in test [3], in test [6], in test [7], in [9] and in [8] was inactive.

In the case of `C=CCOC(=O)CCCCCCCC`, the Potency result in test [1], in test [2] and in [10] was “inactive” in each case. For the same molecule, the molecule was classed as inactive in test [4], in [5], in test [6], in test [7], in test [9] and in test [8].

As to `CCCc1ccc(O)c(OC)c1`, the Potency result in test [1], in test [2] and in [10] was “inactive” each time. In addition, the molecule was classed as inactive in test [3], in [5], in [6], in test [7], in [9] and in test [8].

As for `CCCCCCC(O)CO` (stereo not given), the Potency result in test [1] and in test [2] was “inactive” each time. Also, the molecule was classed as inactive in test [3], in [5], in test [6], in test [7], in [9] and in [8].

As for `CCNC(=O)C(C)OC(=O)Nc1ccccc1` (stereo not given), the Potency result in test [1] and in test [2] was “inactive” each time. The result in test [3], in test [5], in test [6], in test [7] and in test [8] was inactive.

On to `CN1CCN(C(=O)C2CCCCC2)CC1`, for which the Potency entry in [1], in test [2] and in test [10] was “inactive” in each case. For the same molecule, the molecule was called inactive in test [3], in [5], in test [6], in [7], in test [9] and in test [8].

As to `O=P(O)(O)C(O)(Cc1cccnc1)P(=O)(O)O`, the Potency entry in test [1], in test [2] and in test [10] was “inactive” each time. Moreover, the molecule was called inactive in test [3], in [5], in test [6], in [7] and in test [8].

For the molecule `CC(C)(Sc1cc(C(C)(C)C)c(O)c(C(C)(C)C)c1)Sc1cc(C(C)(C)C)c(O)c(C(C)(C)C)c1`, the Potency entry in test [1], in test [2] and in test [10] was “inactive” throughout. In addition, the molecule was classed as inactive in test [4]. In [6], the fluorescence, relative to Rose Bengal is 0.757% [at 18.6 µM]. The fluorescence, % of fluorescein control in [7] was -0.143% [at 18.6 µM]. Moreover, in test [9], the fluorescence, % of triamterene is -0.428% [at 18.6 µM]. Also, in test [8], the fluorescence, % of fluorescent control was -1.27% [at 18.6 µM].

Regarding `COc1cc2nc(N3CCN(C(=O)C4CCCO4)CC3)nc(N)c2cc1OC` (stereo not given), the Potency entry in test [1] and in [2] was “inactive” each time. In addition, the call in [4], in [5], in test [6], in [7], in test [9] and in test [8] was inactive.

For the molecule `COC(=O)c1ccc(C(=O)O)cc1`, the Potency entry in test [1], in [2] and in test [10] was “inactive” each time. Further, the call in test [4], in [5], in test [6], in test [7], in test [9] and in test [8] was inactive.

For the molecule `CC(C)=CCC/C(C)=C\C#N`, the Potency entry in test [1] and in [2] was “inactive” throughout. Moreover, the molecule was classed as inactive in test [4], in test [5], in test [6], in test [7], in test [9] and in test [8].

As to `CC(CN1CC(=O)NC(=O)C1)N1CC(=O)NC(=O)C1` (stereo not given), the Potency in test [1] was 11.9 µM (active). The Potency result in [2] and in test [10] was “inactive” throughout. Moreover, the call in [4], in [5], in test [6], in test [7], in test [9] and in [8] was inactive.

As for `C=C(C)C(=O)OCCOC1CC2CC1C1C=CCC21` (stereo not given), the Potency entry in test [1] and in [2] was “inactive” throughout. In addition, the result in test [4], in [5], in [6], in test [7], in [9] and in [8] was inactive.

For the molecule `CCCCCCCCCCCCCCCCN(C)C`, the activation in test [1] was -4.5% [at 8.3 µM]; in [2] it was 2.36% [at 8.08 µM]. Moreover, the activity change, negative = cytotoxicity in test [3] was 8.53% [at 8.08 µM]. For the same molecule, the fluorescence, relative to Rose Bengal in test [6] is 0.017% [at 3.72 µM]. Besides, the fluorescence, % of fluorescein control in test [7] is -0.0084% [at 3.72 µM]. In test [9], the fluorescence, % of triamterene is -0.0322% [at 3.72 µM]. For the same molecule, in test [8], the fluorescence, % of fluorescent control is -0.181% [at 3.72 µM].

For `COC(=O)/C=C(\C)CCC=C(C)C`, the Potency entry in test [1], in test [2] and in [10] was “inactive” in each case. The outcome in test [4], in test [5], in [6], in test [7] and in [8] was inactive.

For the molecule `NCC1CCC(C(=O)Oc2ccc(CCC(=O)O)cc2)CC1` (stereo not given), the Potency entry in test [1], in [2] and in test [10] was “inactive” throughout. In addition, the call in test [3], in test [5], in test [6], in test [7], in test [9] and in test [8] was inactive.
